# Results as given in the supplement of paper PMC11732987, “Enantioselective OTUD7B fragment discovery through chemoproteomics screening and high-throughput optimisation” (Communications Chemistry, 2025).
# Values without a mark were called inactive.
# Experiments:
# Test in all cases: log2 ratio of Biotin-Ahx-Ub-VS probe labelling (fragment/DMSO); higher = less target engagement (more negative = stronger competition), active = hit call of the paper (q ≤ 0.05, log2 ratio ≤ -1)
# Settings in all cases: compound concentration: 200 uM; treatment time: 3 h
# ALG13 = target: T1, ALG13 (UniProt Q9NP73)
# T1 sequence (whole entry): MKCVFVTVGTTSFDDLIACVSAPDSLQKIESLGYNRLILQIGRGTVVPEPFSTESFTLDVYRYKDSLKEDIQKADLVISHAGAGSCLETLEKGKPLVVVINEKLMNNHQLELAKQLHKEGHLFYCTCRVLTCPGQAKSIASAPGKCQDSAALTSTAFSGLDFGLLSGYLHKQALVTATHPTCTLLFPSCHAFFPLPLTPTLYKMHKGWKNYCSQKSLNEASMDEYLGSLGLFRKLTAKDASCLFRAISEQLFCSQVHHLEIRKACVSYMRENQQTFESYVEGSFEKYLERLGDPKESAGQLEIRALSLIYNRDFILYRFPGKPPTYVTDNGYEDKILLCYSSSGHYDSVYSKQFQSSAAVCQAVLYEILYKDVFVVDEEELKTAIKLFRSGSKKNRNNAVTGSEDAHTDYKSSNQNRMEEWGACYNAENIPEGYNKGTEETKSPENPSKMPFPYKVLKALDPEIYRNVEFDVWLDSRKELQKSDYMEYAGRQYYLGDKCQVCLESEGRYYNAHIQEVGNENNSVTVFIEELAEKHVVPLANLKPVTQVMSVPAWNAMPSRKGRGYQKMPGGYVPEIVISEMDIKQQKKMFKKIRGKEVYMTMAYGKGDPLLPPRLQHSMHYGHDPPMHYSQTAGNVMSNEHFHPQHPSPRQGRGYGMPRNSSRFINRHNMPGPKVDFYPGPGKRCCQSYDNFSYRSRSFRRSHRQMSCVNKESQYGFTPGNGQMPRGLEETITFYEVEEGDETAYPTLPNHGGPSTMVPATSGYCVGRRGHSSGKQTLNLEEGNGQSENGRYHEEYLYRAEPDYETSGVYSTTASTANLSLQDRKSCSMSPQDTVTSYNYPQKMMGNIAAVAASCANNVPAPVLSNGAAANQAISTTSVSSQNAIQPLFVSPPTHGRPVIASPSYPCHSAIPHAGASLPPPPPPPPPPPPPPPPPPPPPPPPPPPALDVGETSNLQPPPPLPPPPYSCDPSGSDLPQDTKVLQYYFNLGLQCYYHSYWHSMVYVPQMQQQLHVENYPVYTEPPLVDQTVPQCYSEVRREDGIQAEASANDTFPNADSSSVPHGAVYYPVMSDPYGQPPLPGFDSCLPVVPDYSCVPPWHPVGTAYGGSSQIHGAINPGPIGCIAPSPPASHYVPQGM
# In short: (§1)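 Fragment (200 µM) or vehicle was incubated for 3 h with triplicate HEK293T lysate samples of 495 µg, which were then treated with Biotin-Ahx-Ub-VS at 0.5 µM final for 1 h. Labelled DUBs were enriched on NeutrAvidin, digested with LysC and trypsin, and analysed by diaPASEF LC-MS/MS. Values are average log2 fragment/vehicle ratios from an unpaired t-test on global-median-normalised Spectronaut label-free quantities, using proteins with ≥2 unique peptides.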
# ATXN3 = ATXN3 (UniProt P54252)
# Chain of ATXN3 (P54252 whole entry): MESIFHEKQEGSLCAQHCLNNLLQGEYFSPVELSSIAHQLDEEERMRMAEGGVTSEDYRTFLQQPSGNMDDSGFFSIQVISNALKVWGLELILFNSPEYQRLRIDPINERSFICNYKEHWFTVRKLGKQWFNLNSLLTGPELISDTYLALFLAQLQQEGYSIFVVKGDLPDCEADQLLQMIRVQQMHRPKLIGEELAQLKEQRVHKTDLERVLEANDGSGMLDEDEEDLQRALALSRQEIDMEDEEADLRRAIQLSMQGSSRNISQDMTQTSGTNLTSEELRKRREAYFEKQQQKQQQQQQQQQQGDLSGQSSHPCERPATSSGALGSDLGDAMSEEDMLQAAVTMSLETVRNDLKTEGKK
# In short: as §1
# BAP1 = target: T2, BAP1 (UniProt Q92560)
# T2 sequence (whole entry): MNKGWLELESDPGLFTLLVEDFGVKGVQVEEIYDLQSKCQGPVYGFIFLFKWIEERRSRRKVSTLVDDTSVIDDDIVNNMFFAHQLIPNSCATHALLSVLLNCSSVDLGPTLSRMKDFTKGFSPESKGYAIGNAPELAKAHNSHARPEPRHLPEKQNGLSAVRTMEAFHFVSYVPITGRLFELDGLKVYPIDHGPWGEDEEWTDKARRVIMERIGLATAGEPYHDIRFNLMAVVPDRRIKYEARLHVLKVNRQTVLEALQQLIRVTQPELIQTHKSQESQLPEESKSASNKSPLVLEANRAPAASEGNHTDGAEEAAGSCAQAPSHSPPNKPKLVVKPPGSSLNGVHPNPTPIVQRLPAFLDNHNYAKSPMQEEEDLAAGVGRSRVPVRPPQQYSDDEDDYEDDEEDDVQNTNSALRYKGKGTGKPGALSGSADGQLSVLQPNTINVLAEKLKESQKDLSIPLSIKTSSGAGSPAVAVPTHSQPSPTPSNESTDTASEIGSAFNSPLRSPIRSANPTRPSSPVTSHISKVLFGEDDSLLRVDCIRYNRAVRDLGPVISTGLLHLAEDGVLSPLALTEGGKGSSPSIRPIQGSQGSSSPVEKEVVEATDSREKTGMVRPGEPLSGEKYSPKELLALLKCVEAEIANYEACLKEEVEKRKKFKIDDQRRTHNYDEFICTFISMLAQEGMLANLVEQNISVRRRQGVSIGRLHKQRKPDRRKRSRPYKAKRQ
# In short: as §1
# EIF3F = EIF3F (UniProt O00303)
# Chain of EIF3F (O00303 whole entry): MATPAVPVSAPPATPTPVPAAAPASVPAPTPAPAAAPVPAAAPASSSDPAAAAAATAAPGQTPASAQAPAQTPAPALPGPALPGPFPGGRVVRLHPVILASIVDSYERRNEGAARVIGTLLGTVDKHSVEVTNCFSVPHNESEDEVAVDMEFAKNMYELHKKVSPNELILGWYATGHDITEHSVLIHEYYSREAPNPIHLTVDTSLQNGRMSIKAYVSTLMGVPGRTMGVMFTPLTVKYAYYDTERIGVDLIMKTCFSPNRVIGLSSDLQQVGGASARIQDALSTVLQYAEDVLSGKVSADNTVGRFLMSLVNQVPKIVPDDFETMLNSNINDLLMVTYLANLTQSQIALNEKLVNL
# In short: as §1
# EIF3H = EIF3H (UniProt O15372)
# Chain of EIF3H (O15372 whole entry): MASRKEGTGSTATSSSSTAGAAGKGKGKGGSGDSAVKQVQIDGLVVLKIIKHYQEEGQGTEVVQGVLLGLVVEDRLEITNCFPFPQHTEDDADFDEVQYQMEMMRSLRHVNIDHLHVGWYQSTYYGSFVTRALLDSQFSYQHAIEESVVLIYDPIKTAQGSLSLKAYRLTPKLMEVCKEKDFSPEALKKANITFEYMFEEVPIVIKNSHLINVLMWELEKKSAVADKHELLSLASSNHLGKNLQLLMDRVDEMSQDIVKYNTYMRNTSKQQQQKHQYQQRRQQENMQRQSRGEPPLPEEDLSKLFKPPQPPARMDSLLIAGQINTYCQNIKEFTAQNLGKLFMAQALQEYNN
# In short: as §1
# FAM105A = target: T3, FAM105A (UniProt Q9NUU6)
# T3 sequence (whole entry): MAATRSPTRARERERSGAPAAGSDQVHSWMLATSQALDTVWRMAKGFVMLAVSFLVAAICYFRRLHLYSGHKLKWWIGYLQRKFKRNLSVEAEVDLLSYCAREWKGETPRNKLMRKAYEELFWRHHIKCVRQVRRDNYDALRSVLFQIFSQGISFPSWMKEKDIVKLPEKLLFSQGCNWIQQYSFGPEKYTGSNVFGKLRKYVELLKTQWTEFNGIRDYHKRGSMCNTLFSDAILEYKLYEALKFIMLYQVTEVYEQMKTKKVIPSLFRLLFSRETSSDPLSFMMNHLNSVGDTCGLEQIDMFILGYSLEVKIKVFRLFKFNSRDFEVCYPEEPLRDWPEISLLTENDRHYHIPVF
# In short: as §1
# OTUB1 = OTUB1 (UniProt Q96FW1)
# Chain of OTUB1 (Q96FW1 whole entry): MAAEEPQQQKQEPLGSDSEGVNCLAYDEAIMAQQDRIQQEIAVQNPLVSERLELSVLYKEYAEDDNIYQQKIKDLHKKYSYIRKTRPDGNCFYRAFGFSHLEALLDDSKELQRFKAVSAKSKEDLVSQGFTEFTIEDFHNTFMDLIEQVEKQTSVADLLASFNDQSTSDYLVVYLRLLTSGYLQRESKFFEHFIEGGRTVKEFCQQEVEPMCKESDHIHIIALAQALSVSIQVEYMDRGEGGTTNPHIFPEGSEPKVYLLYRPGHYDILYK
# In short: as §1
# OTUD4 = target: T4, OTUD4 (UniProt Q01804)
# T4 sequence (whole entry): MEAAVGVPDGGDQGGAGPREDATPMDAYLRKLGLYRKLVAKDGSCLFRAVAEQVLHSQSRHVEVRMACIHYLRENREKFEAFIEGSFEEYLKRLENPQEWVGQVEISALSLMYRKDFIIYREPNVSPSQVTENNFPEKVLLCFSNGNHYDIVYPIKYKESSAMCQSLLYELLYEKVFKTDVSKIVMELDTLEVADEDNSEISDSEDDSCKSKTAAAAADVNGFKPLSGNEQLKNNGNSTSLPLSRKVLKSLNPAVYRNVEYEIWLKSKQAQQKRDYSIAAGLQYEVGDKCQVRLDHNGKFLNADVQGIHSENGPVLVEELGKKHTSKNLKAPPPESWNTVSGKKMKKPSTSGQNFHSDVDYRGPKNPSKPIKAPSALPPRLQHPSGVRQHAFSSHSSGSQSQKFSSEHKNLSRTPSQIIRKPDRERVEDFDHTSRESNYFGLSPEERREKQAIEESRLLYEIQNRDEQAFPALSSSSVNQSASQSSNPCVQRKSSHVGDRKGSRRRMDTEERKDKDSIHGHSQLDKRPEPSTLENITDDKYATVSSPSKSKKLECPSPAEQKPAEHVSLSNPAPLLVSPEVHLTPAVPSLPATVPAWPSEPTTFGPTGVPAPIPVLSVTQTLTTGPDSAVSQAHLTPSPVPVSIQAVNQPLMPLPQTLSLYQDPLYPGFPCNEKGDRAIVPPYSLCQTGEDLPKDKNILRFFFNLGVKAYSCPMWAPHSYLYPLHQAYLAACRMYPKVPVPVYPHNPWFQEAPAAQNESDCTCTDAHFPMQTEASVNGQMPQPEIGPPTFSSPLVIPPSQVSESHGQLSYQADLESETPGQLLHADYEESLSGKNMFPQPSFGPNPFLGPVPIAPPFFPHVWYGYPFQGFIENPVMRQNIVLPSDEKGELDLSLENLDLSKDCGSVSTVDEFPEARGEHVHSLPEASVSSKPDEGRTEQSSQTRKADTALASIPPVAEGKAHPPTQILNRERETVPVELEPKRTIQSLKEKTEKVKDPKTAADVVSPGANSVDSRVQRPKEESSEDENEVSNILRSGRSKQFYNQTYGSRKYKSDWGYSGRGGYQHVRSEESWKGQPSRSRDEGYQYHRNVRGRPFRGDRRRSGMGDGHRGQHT
# In short: as §1
# OTUD5 = target: T5, OTUD5 (UniProt Q96G74)
# T5 sequence (whole entry): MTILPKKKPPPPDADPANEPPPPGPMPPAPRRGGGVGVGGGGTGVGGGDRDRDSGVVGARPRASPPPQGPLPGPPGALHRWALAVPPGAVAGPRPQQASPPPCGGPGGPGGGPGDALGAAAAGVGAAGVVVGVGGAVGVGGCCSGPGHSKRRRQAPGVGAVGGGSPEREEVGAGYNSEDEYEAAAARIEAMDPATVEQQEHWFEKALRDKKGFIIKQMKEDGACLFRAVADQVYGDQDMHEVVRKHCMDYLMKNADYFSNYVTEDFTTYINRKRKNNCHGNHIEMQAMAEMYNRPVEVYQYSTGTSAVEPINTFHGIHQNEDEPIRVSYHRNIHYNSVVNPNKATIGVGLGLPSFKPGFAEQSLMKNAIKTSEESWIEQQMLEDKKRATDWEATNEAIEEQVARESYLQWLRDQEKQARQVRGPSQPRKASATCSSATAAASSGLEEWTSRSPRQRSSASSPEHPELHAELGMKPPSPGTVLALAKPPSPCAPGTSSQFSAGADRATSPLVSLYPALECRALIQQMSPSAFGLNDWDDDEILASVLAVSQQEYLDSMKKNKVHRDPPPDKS
# In short: as §1
Compound,log2 ratio of Biotin-Ahx-Ub-VS probe labelling (ALG13),log2 ratio of Biotin-Ahx-Ub-VS probe labelling (ATXN3),log2 ratio of Biotin-Ahx-Ub-VS probe labelling (BAP1),log2 ratio of Biotin-Ahx-Ub-VS probe labelling (EIF3F),log2 ratio of Biotin-Ahx-Ub-VS probe labelling (EIF3H),log2 ratio of Biotin-Ahx-Ub-VS probe labelling (FAM105A),log2 ratio of Biotin-Ahx-Ub-VS probe labelling (OTUB1),log2 ratio of Biotin-Ahx-Ub-VS probe labelling (OTUD4),log2 ratio of Biotin-Ahx-Ub-VS probe labelling (OTUD5)
O=C(CCl)NCCC1COCCO1 (centres undefined),-0.267,-0.282,-1.01 (active),-0.44,0.24,-0.278,-0.233,-0.214,-0.165
O=C(CCl)N1CCC(OCc2ccccc2F)CC1,-0.0579,-0.708,-0.64,-0.319,-0.284,-0.178,-0.00851,-0.169,-0.0801
O=C(CCl)NC1(c2ccc3c(c2)OCCO3)CCCC1,-0.035,-0.252,-1.89 (active),-0.19,-0.051,0.0394,-0.359,-1.1 (active),-0.293
O=C(CCl)Nc1ccc(F)cc1Cl,-0.23,-0.598,-3.7 (active),-0.37,0.131,0.0383,-0.452,-0.578,-0.8
NC(=O)C1CCCN(C(=O)CCl)C1 (centres undefined),0.0966,-0.171,-0.437,-0.000958,0.225,0.217,-0.301,0.0344,-0.159
Cc1ccc(CN(CCO)C(=O)CCl)cc1,0.163,-0.225,-1.12 (active),0.0155,0.0625,0.0195,-0.0318,-0.355,-0.372
Cc1nc(CN2CCN(C(=O)CCl)CC2)cs1,0.271,-0.309,-0.469,-0.26,0.0747,0.151,0.0298,-0.0355,-0.265
Cc1c(NC(=O)CCl)c(=O)n(-c2ccccc2)n1C,0.0604,-0.0623,-1.12 (active),-0.188,0.333,-0.533,-0.0746,0.11,-0.0203
O=C(CCl)NC1CCCCNC1=O (centres undefined),-0.0613,-0.417,-0.683,-0.598,0.103,0.229,-0.231,-0.342,-0.397
C#Cc1cccc(NC(=O)CCl)c1,-0.0771,-0.239,-3.08 (active),-0.206,0.0977,0.233,-0.135,-0.211,-0.288
O=C(CCl)NCCC1=CCCCC1,0.121,-0.135,-0.56,-0.0695,0.0525,-0.125,0.147,-0.135,-0.0425
O=C(CCl)N1CCN(c2nc3ccccc3o2)CC1,0.254,-1.05 (active),-1.05 (active),-0.704,-0.664,0.0333,0.0507,-0.141,-0.83
O=C(CCl)Nc1cc2c(cc1Cl)OCCCO2,0.0687,-0.0939,-3.43 (active),-0.197,-0.577,0.278,-0.0827,0.136,-0.0905
CN(C)S(=O)(=O)c1ccccc1CNC(=O)CCl,0.242,-0.137,-1.09 (active),-0.0947,0.29,-0.0283,-0.0251,-0.249,-0.29
Cl.O=C(CCl)N1CCC(n2nc3ccccc3n2)CC1,-0.254,-1.1 (active),-2.08 (active),-0.315,-0.151,0.315,-0.67,-0.134,-0.494
Cl.Cn1nc2c(c1CNC(=O)CCl)CCCC2,-0.455,-0.903,-2.53 (active),-0.323,-0.0155,-0.099,-0.175,-0.319,-0.329
